# FLuc inh = inhibitors of firefly luciferase | P08659 | purified firefly luciferase, luminescence, 8 min | Potency, µM (top dose mostly 57.1 µM), for inactives: top-dose activity change, negative = inhibition, actives largely listed as inhibitors | 72,000 compounds, 2.2% hits; also: nearly all actives have a fitted effect of over 40% in size
# Target sequence (P08659 whole entry, looked up): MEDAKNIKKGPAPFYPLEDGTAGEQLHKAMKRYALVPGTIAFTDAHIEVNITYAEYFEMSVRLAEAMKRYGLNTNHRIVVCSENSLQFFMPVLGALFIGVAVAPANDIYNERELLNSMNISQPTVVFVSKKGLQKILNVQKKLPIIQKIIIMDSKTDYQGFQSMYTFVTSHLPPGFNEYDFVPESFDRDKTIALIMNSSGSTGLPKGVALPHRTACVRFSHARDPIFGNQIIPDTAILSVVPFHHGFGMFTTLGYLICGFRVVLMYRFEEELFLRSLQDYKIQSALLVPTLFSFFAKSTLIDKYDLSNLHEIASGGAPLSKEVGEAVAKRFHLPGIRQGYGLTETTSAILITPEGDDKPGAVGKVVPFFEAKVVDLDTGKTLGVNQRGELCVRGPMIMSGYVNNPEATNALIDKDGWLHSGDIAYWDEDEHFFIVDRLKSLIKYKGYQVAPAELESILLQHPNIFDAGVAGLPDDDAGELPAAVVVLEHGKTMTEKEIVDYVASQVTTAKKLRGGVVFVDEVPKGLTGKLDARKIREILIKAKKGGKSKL
#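 Luminescence read-out after 8 min at room temperature; enzyme reaction used luciferin plus 10 uM ATP (linear range) in imidazole buffer pH 7.2 with KCl, MgCl2, Tween 20 and BSA. Each sample was run as a titration.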
# p53ts 39C tox = cytotoxicity in p53ts cells at nonpermissive temperature; H1299-p53A138V viability at 39C, ATP luminescence, 24 h; Potency, µM (doses to about 46.1 µM), for inactives: at the highest dose activity change, negative = cell killing, most hits filed as cytotoxic; 130,000 compounds, 1.5% hits; also: nearly all actives have a fitted effect of over 55% in size
# p53ts 32C tox = cytotoxicity in p53ts cells at permissive temperature. H1299-p53A138V at 32C, ATP luminescence viability, 24 h. Potency, µM (titrated, usually from 46.1 µM), for inactives: at the top dose activity change, negative = cytotoxicity, actives largely listed as cytotoxic. 130,000 compounds, 0.93% hits. AID 924;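 also: 0% = DMSO and -100% = full killing by reference compound; nearly all actives have a fitted effect of over 55% in size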
#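 Viability by ATPlite luminescence after 24 h compound treatment (up to 46 uM) at the permissive 32C. Cells are H1299 carrying p53 A138V. Scale runs from DMSO basal to 100 uM tamoxifen as full kill; AC50 from Hill fits.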
# Active calls of the source: *; u = inconclusive; x = not tested or not shown; [ ] = dose if it differs, or a comment. In the library only some 2.5% were active in any assay of this set; here they are far more common. Calls follow the shape of the dose curve; as a rule, active = well fitted curve in the direction sought with a large enough effect; inconclusive = small, poorly fitted or top-dose-only effect, or another doubt; inactive = no such curve, though single readings can be large; an effect the other way counts as inactive or inconclusive. Unless noted, % is scaled to controls: 0 for no effect and ±100 for the full control effect; potency is read from the fitted curve at half-maximal effect.
SMILES,FLuc inh,p53ts 39C tox,p53ts 32C tox
Cc1cccc(N2CC(=O)N(c3cccc(C)c3)CC2=O)c1,-0.6%[25.5 µM],x,x
C=CCSc1nc2ccccc2n1S(=O)(=O)c1ccc(C)cc1,x,8.1%,4.6%
CCCc1nn2c(C)c(-c3ccccc3)nc2s1,x,10µM*,6.31µM*
O=C(c1cnccn1)N1CCC[C@@]2(CCN(C(c3ccccc3)c3ccccc3)C2)C1,1.8%[11.4 µM],8.3%,8.7%
CCOc1ccc2nc(N3CCCC(C(=O)NCCc4ccc(OCC)c(OCC)c4)C3)sc2c1 (stereo not drawn),x,u,-30.0%
Cc1oc(-c2ccc3c(c2)OCCO3)cc1C(=O)O,-19.1%,u,20µM*
Cc1ccc(-n2nc(C)c(C(=O)NCCCN3CCN(c4ccccc4F)CC3)c2-n2cccc2)cc1,x,12.6µM*,-9.2%
CCn1cnc2cc(NCc3nc4ccccc4n3Cc3ccccc3)ccc21,x,-28.7%,-27.0%
COc1ccc2nc(-c3ccccc3)[nH]c2c1,6.31µM*,12.6µM*,10µM*
COc1ccc(-c2coc3cc(O)ccc3c2=O)cc1,-13.9%[11.4 µM],u,u
Cc1ccc(-c2noc(-c3ccccc3Br)n2)cc1,3.16µM*,10µM*,12.6µM*
COC(=O)C1C(O)CC[C@H]2CN3CCc4c([nH]c5ccccc45)C3C[C@H]12 (stereo partly drawn),x,2.4%,-2.6%
COc1ccc(C)cc1S(=O)(=O)Nc1cccc(-c2ccc(N3CCCC3)nn2)c1,x,-4.9%,-10.5%
O=[N+]([O-])c1ccc(NCCO)c(OCCO)c1,x,6.5%,-6.4%[1.84 µM]
Cc1cc(N2CCCCC2)nc2ccc(NC(=O)c3cccc(Cl)c3)cc12,x,-0.4%,9.7%
O=C(Nc1cccc(OC(=O)c2ccco2)c1)c1ccco1,-5.5%,1.4%,-5.6%
O=C(Nc1ccc2c(c1)OCCO2)NC1CCCCC1,7.94µM*,10µM*,7.94µM*
CC(C)(C)c1onc(OCP(=O)(O)O)c1C[C@@H](N)C(=O)O,-3.5%,16.5%,-5.6%
Cc1ccc(NC(=O)Nc2ccc3nc(N4CCN(C)CC4)cc(C)c3c2)cc1C,x,12.6µM*,u
CCCCS(=O)(=O)/C=C\C1C2C=CC(C2)C1S(=O)(=O)CCCC (stereo not drawn),6.3%,-2.9%,-1.3%
O=S(=O)(Nc1cccc(-c2ccc(N3CCCC3)nn2)c1)c1ccccc1C(F)(F)F,x,-22.4%,48.3%
CCCCN(C)CCCNC(=O)c1cc(-c2ccc(Br)s2)nc2ccccc12,x,12.6µM*,-10.6%
O=C(Nc1cccc(Cl)c1)N1CC2CCCN2c2ccccc21 (stereo not drawn),x,10µM*,0.0%
CCc1cnc2c(c1SCC(=O)NCc1ccccc1)c(=O)n(C)c(=O)n2C,x,-7.6%,5.2%
O=C(Nc1ccc2oc(-c3ccccc3F)nc2c1)c1ccc2c(c1)OCCO2,-29.3%,-29.0%,12.6µM*
SMILES,FLuc inh,p53ts 39C tox,p53ts 32C tox
CN[C@@H]1[C@H](O)[C@H](NC)[C@@H]2O[C@]3(O)C(=O)C[C@@H](C)O[C@H]3O[C@@H]2[C@H]1O,-1.9%[11.4 µM],x,x
COc1cc(NC(=O)CC(C)C)ccc1NC(=O)c1ccco1,15.8µM*,-28.9%,u
O=C(O)CCSc1nnc(-c2ccc(Cl)cc2Cl)o1,x,u,12.6µM*
Cc1nc(-n2nc(C)c(Cc3ccccc3Cl)c2C)sc1C(=O)Nc1ccccc1F,x,9.0%,-2.3%
CCOC(=O)CSc1nc2sc3c(c2c(=O)n1-c1ccc(OC)cc1)CC(C(C)C)OC3 (stereo not drawn),x,-10.3%,1.6%
Cc1nnc(SCC(=O)Nc2nsc(-c3ccccc3)n2)s1,-11.7%,11.3%,13.4%
CCCCn1nc(NC(=O)c2cccc(Cl)c2)c2cc3ccccc3nc21,x,-11.7%,4.4%
Cc1ccc(CCNC(=O)c2c(C)nn(-c3ccc(F)cc3)c2-n2cccc2)cc1,x,-23.0%,7.3%
Cc1ccccc1N=C1NC(=O)CS1,0.8%,-10.4%,-3.9%
Cc1cc2oc(C(=O)Nc3nc(-c4ccccc4)ns3)c(C)c2cc1Cl,x,-12.4%,-2.0%
Cc1ccc(NC(=O)c2c(NC(=O)c3ccco3)sc3c2CCC(C(C)(C)C)C3)c(C)c1 (stereo not drawn),x,10.4%,0.3%
COc1cccc(NC(=O)CSc2nnc(-c3cc(C)n(-c4ccccc4)c3C)o2)c1,-22.1%,20µM*,-23.0%
O=C(Nc1ccc(OC(=O)c2ccco2)cc1)c1ccco1,12.6µM*,-0.2%,1.1%
Cc1[nH]c2ccccc2c1C1(O)C(=O)N(Cc2ccccc2Cl)c2ccccc21 (stereo not drawn),x,u,-3.6%
CCCNc1ncnc2c1c(-c1ccccc1)cn2-c1ccccc1,x,-14.1%,-6.5%
CC(=O)Nc1ccc2c(c1)ncn2C,x,7.5%,-3.2%
O=C(NCc1ccccc1)c1ccco1,x,10.6%,-7.6%
CCNc1ncc2nc(-c3ccccc3)c(=O)n(Cc3ccc(F)cc3)c2n1,0.5%[11.4 µM],-14.2%,u
CC1=CC(=O)c2ccccc2C1=O,0.1%[25.5 µM],u,25.1µM*
Nc1nc2c(s1)CCc1c-2cnn1-c1ccccc1,7.94µM*,10µM*,12.6µM*
CCOC(=O)c1ccc(NC(=O)c2nc(SCc3ccccc3F)ncc2Cl)cc1,x,-28.8%,u
COCCSc1ccccc1C(=O)NCCCn1ccnc1,0.0%,3.4%,0.1%
O=C(Nc1cccc2ccccc12)c1ccccc1,0.0%[11.4 µM],5.4%[9.22 µM],1.6%[9.22 µM]
COc1ccc(-c2nc3cnc(N4CCNCC4)nc3n(Cc3cccs3)c2=O)cc1,0.7%[11.4 µM],u,u
CON(C)C(=O)c1nnc2c(n1)[nH]c1ccccc12,-4.8%[11.4 µM],3.6%[9.22 µM],-9.3%[9.22 µM]
SMILES,FLuc inh,p53ts 39C tox,p53ts 32C tox
COc1ccc(C(=O)Nc2cc(C)on2)cc1,10µM*,6.31µM*,7.94µM*
COc1ccc(NC(=O)Cn2c(=O)n(Cc3ccccc3)c(=O)c3sc4ccccc4c32)cc1,x,-3.9%,0.6%
Cc1ccc(-c2nc(-c3ccccn3)no2)cc1,x,0.398µM*,0.501µM*
CC(=O)NC12CC3CC(C1)CC(C(=O)OCC(=O)c1ccc4c(c1)OCCO4)(C3)C2,3.98µM*,-15.7%,-14.6%
O=S(=O)(Nc1cccc(-c2ccc(N3CCCCC3)nn2)c1)c1ccc(F)cc1F,x,u,12.6µM*
CCCCN(CC)C(=O)Cn1cc2c(n1)-c1c(oc(C(=O)N3CCCC3)c1C)CC2,x,-11.1%,1.5%
CSc1ccc(/C=C/c2nc3ccccc3n2S(=O)(=O)c2cccc(Cl)c2)cc1,x,3.98µM*,3.16µM*
[O-]/[N+](=N\O)c1ccccc1,x,8.8%,3.0%[1.84 µM]
CCOC(=O)c1cnc(SCC(=O)c2ccc(C)cc2)nc1N,x,-3.1%,1.7%
COc1cccc(CNC(=O)CN2C(=O)COc3ccc(S(=O)(=O)Nc4ccccc4)cc32)c1,x,6.5%,-10.8%
CCOC(=O)c1sc(-c2ccccc2)cc1N,u,-13.5%,-8.5%
O=C(N1CCOCC1)N1CCN(c2nc(-c3ccc(F)cc3)cs2)CC1,15.8µM*,-29.8%,-24.5%
